PubChem BioAssay (Tox21)
A number with no mark means an inactive call. Calls come from the whole dose curve.

target: Acetylcholinesterase (Homo sapiens) (UniProt P22303); test: Acetylcholinesterase (AChE) small molecule antagonists: enzyme-based qHTS assay with human liver microsomes (AID 1347399); settings: Potency: qHTS inhibition; outcome: qHTS inhibition; series mostly up to 115 µM; activity change, negative = inhibition: at the top concentration; note: nearly all actives have a fitted effect of over 60% in size
In short: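 Recombinant human AChE (50 mU/mL in the enzyme mix) and human liver microsomes (0.25 mg/mL final) were preincubated with compound and NADPH (0.25 mg/mL final) for 30 min at 37 C. Acetylthiocholine/DTNB was then added; thiocholine was read colorimetrically after 10 min at room temperature.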
% is set by controls: 0 for no effect and ±100 for the full control effect.

Acetylcholinesterase (Homo sapiens), sequence (P22303 whole entry, looked up): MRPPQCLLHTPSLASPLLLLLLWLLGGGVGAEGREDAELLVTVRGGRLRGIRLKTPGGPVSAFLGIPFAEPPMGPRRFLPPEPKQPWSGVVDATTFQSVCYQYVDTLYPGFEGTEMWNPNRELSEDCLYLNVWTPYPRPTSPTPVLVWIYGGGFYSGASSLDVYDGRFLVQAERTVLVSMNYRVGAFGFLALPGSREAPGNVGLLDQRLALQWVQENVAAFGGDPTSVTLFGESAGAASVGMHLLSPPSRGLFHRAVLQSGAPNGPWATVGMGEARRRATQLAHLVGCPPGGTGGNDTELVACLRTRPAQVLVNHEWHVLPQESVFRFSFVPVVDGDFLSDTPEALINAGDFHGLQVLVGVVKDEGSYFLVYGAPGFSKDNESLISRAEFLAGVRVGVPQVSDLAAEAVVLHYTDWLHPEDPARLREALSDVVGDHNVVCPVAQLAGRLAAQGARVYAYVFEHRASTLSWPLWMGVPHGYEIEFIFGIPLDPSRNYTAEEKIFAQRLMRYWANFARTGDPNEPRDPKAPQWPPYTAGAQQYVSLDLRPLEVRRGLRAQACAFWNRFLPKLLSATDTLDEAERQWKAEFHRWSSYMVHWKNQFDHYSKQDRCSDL

Compound | activity change, negative = inhibition
COC(=O)c1ccccc1C(=O)c1ccc(OCCN2CCCCC2)cc1 | -0.283% [at 53 µM]
NC(=O)NC1N=C([O][Al])NC1=O (centres undefined) | -3.36% [at 53 µM]
CN1C(=O)OC(C)(C)C1=O | 0%
CSc1ccc(C(=O)c2[nH]c(=O)[nH]c2C)cc1 | 3.83% [at 53 µM]
O=C1NC(=O)c2cccc3cccc1c23 | 0.306%
Cc1cc(-c2ccccc2)nnc1NCCN1CCOCC1 | -0.139% [at 53 µM]
CS(=O)(=O)c1ccc(-c2cn3ccccc3n2)cc1 | -0.084% [at 53 µM]
CC1=C(/C=C/C(C)=C\C=C\C(C)=C\C(=O)O)C(C)(C)CCC1 | 0.142%
C[Si](C)(C)C | 0.0514%
CCC(CC)C(C)CCOC(C)=O (centres undefined) | 1.6%
CN(C)CCN(Cc1ccccc1)c1ccccn1 | -0.503% [at 53 µM]
C=CCSCC1Nc2cc(Cl)c(S(N)(=O)=O)cc2S(=O)(=O)N1 (centres undefined) | -0.505% [at 53 µM]
C=C(C)C(=O)OCCCCCCCCCCOC(=O)C(=C)C | -1.37%
CCN(CCCCOC(=O)c1ccc(OC)c(OC)c1)C(C)Cc1ccc(OC)cc1 (centres undefined) | 3.61% [at 53 µM]
CC(=O)[C@H]1CC[C@H]2[C@@H]3C=CC4=CC(=O)CC[C@@]4(C)[C@@H]3CC[C@]12C | -1.55% [at 53 µM]
CCOc1ccc(C(=O)OCCN(CC)CC)cc1 | 3.45% [at 53 µM]
COC(=O)C(c1ccccc1Cl)N1CCc2sccc2C1 (centres undefined) | -0.501% [at 53 µM]
C=CC(=O)NC(C)(C)C | 0.229%
CN(C)CC/C=C1\c2ccccc2Sc2ccc(Cl)cc21 | -1.34% [at 53 µM]
OCc1c[nH]c2ccccc12 | -4.86%

Compound | activity change, negative = inhibition
CO[C@@H]1[C@@H](O[C@@H]2O[C@H](C)[C@@H](O[C@H]3C[C@@](C)(O)[C@@H](O)[C@H](C)O3)[C@H](N(C)C)[C@H]2O)[C@@H](CC=O)C[C@@H](C)[C@@H](O[C@@H]2CC[C@H](N(C)C)[C@@H](C)O2)/C=C/C=C/C[C@@H](C)OC(=O)C[C@H]1OC(C)=O | -0.503% [at 53 µM]
C=CCN1C[C@H](C(=O)N(CCCN(C)C)C(=O)NCC)C[C@@H]2c3cccc4[nH]cc(c34)C[C@H]21 | -0.837% [at 53 µM]
CCCCCCCCCCCCSCCOCCO | -0.0168% [at 53 µM]
NC(=O)c1ncn([C@@H]2O[C@H](CO)[C@@H](O)[C@H]2O)c1O | -0.924% [at 53 µM]
CCN(CC)C(C)CN1c2ccccc2Sc2ccccc21 (centres undefined) | 1.55% [at 53 µM]
c1ccc(C(O[C@H]2CCCN(CCc3ccc4c(c3)OCO4)C2)c2ccccc2)cc1 | -0.734% [at 53 µM]
CCCCCCC#CC(=O)OC | -0.288%
C(=C\c1ccccc1)/c1ccccc1 | 1.39%
O=C(Nc1cccc2c(=O)cc(-c3nn[nH]n3)oc12)c1ccc(OCCCCc2ccccc2)cc1 | -0.388% [at 53 µM]
CC1CC(=O)NN=C1c1ccc(NCC(C)(C)NCC(O)COc2cc(Cl)ccc2C#N)cc1 (centres undefined) | -0.163% [at 53 µM]
N#CSCC(=O)O | 0.666% [at 53 µM]
Oc1cc2c(cc1O)[C@H]1c3ccc(O)c(O)c3OC[C@@]1(O)C2 | -5.52%
Cc1cc(C)cc([N+](=O)[O-])c1 | 0%
O=[Si]=O | 0%
Cc1nc(N)nc(N)c1-c1ccc(Cl)c(Cl)c1 | 0.202% [at 53 µM]
Cc1c(-c2ccccc2)oc2c(C(=O)OCCN3CCCCC3)cccc2c1=O | 2.1% [at 53 µM]
O=C(OCCN1CCOCC1)c1cccnc1Nc1cccc(C(F)(F)F)c1 | 1.32% [at 53 µM]
CC1CC(=O)CC(C)(C)C1 (centres undefined) | -0.619%
OCCN1CCN(CCCN2c3ccccc3Sc3ccc(Cl)cc32)CC1 | 0.524% [at 53 µM]
